Screening results: PubChem, National Center for Advancing Translational Sciences (NCATS)
Rab9 prom act = activates the Rab9 promoter | actives 2.8% (n = 320,000) | Potency, µM (top dose mostly 9.22 µM), without a hit: at the top dose activation, negative = inhibition, usual class: activators | Huh7 Rab9 promoter-luciferase reporter, luminescence, 24 h; note: % of control where 0% means no effect; nearly all actives have a fitted effect of over 60% in size
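Huh7 cells stably carrying a Rab9 promoter-luciferase reporter, 1500 cells per well in OP-MEM I with 10% FBS, treated with compound 24 hours at 37C. Luciferase activity read by luminescence after 10 minutes with Amplite reagent.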
SMN2 splice up = SMN2 splice variant enhancement. HEK293 SMN2-luciferase splicing reporter, luminescence, 30-36 h. Potency, µM (series often up to 46.1 µM), without a hit: at the highest dose activity change, positive = activation, actives largely listed as activators. actives 2.8% (n = 210,000); note: % of control where 0% means no effect; nearly all actives have a fitted effect of over 55% in size
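HEK293 cells carry an SMN2 minigene-luciferase reporter in which exon 7 inclusion puts luciferase in frame. Cells were seeded at 2000 cells/well, attached for 10-12 hours, then exposed to compounds for 30-36 hours at 37C before ONE-Glo luminescence.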
NPC1 promoter act = activates the NPC1 promoter. Huh7 NPC1 promoter luciferase reporter, 24 h. Potency, µM (series often up to 9.22 µM), inactives show at the top dose activation, most hits filed as activators. actives 2.4% (n = 320,000). AID 485313; note: % of control where 0% means no effect; nearly all actives have a fitted effect of over 60% in size
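Huh7 cells stably carrying NPC1 promoter–luciferase, plated in Opti-MEM with 10% FBS for 2 h, were exposed to compound in DMSO for 24 h at 37 °C; luciferase reagent was added for 10 min and luminescence read.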
ELG1 genotox = genotoxicity induction in ELG1-luciferase HEK293T cells; actives 1.3% (n = 330,000); HEK293T ELG1-luciferase reporter, luminescence, 16 h; AID 504466; Potency, µM (top dose mostly 46 µM), for inactives: at the top dose activity change, positive = activation, most hits filed as activators; note: % of control where 0% means no effect; nearly all actives have a fitted effect of over 60% in size
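Genotoxicity was scored as increased ELG1-luciferase reporter signal, measured by ONE-Glo luminescence (30 min, room temperature). Compound or vehicle exposure of the HEK293T reporter cells lasted 16 hr at 37°C.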
ELG1 DNA repair = blocks ELG1-dependent DNA repair in HEK293T cells | HEK293T ELG1-luciferase reporter, luminescence, 16 h; DNA damage induced by 5-fluorouridine | Potency, µM (series often up to 46.1 µM), for the others: top-dose activity change, negative = inhibition, usual class: inhibitors | actives 2.3% (n = 330,000) | AID 504467; note: % is set by controls: 0 for no effect and ±100 for the full control effect; nearly all actives have a fitted effect of over 55% in size
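Overnight (16 hr) co-exposure of 2,000 cells/well to 5-fluorouridine and compound at 37 °C preceded detection. Luciferase was quantified via ONE-Glo luminescence; loss of signal denotes inhibition.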
FLuc modulator = counter-screen for miR-21 project: firefly luciferase inhibitors or activators; P08659; Potency, µM (top dose mostly 57.5 µM), without a hit: at the top dose activity change, negative = inhibition, hits mostly inhibitors; purified FLuc, Km substrates, luminescence inhibition; actives 6.9% (n = 360,000);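 note: plate controls were vehicle for no effect and reference inhibitor for full effect; nearly all actives have a fitted effect of over 55% in size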
Target sequence (P08659 whole entry, looked up): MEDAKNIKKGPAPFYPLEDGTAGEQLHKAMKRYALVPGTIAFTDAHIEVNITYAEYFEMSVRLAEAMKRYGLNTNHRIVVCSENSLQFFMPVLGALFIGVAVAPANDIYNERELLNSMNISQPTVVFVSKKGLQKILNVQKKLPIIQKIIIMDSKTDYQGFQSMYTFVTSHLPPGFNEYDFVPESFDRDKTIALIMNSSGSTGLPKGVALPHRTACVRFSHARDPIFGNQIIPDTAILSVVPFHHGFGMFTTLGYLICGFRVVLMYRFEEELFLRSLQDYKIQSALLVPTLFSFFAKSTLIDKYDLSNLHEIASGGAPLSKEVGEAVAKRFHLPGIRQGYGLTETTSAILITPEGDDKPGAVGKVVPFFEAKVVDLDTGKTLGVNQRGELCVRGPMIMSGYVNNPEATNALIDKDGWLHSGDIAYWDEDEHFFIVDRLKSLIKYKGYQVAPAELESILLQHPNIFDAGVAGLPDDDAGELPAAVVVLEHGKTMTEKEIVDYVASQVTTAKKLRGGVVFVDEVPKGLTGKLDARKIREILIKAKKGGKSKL
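Purified P. pyralis luciferase (10nM final) with 10uM D-luciferin and 10uM ATP (Km levels) in 50mM Tris acetate pH 7.5, 10mM Mg acetate, 0.01% Tween-20, 0.05% BSA; qHTS 6-point titration, ~60 µM downward; luminescence read.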
Starred values were filed as active, the others as inactive; u = inconclusive; x = not tested or not shown; ! = not confirmed by another sample; [ ] = dose if it differs, or a comment. Sampled rows, rich in hits. Any-hit rate of the full collection: about 9.4%. Calls come from the whole dose curve; as a rule, active = well fitted curve in the direction sought with a large enough effect; inconclusive = small, poorly fitted or top-dose-only effect, or another doubt; inactive = no such curve, though single readings can be large; an effect the other way counts as inactive or inconclusive. Potency is the fitted concentration of half-maximal effect.

SMILES | Rab9 prom act | SMN2 splice up | NPC1 promoter act | ELG1 genotox | ELG1 DNA repair | FLuc modulator
Cc1ccc(C2=N/C(=C\N3CCCCC3)C(=O)O2)cc1 | 1.12µM* | u | 2.24µM* | 4.11µM* | u | 5.36µM*
Cc1ccc(C(=O)N=c2sccn2C)cc1S(=O)(=O)N1CCOCC1 | 1.41µM* | x | 3.98µM* | u | u | u
NC1=NC(=Nc2ccc(S(N)(=O)=O)cc2)c2ccccc21 | -7.0% | x | -5.7% | 6.0% | u | -4.0%
O=C(Nc1cccc([N+](=O)[O-])c1)c1cnccn1 | 0.8% | 18.7% | 6.1% | 1.2% | 2.2% | -2.3%
O=C(NCCSCc1ccco1)Nc1ccccc1 | 24.1% | x | 26.3% | 11.5% | 0.0% | 16.9µM*
O=C(Nc1ccc2c(c1)OCCO2)C1CC1c1ccccc1 (centres undefined) | 3.98µM* | 11.2µM* | u | u | u | 9.53µM*
COc1ccc(CCNC(=O)c2cc(-c3ccc(C)c(C)c3)nc3ccccc23)cc1OC | x | x | x | x | x | 2.69µM*
O=C(O)c1ccccc1SCC(=O)N1CCc2ccccc21 | u | 26.6% | u | 14.5% | u | 21.3µM*
CCN1C(=O)c2ccccc2S(=O)c2ccc(C(=O)N3CCN(c4cccc(Cl)c4)CC3)cc21 (centres undefined) | x | 16.0% | x | x | x | -0.7%
Cc1cccc(CNC(=O)CCCN2C(=O)c3cccnc3Oc3ccccc32)c1 | x | x | x | x | x | -2.5%
CN(C)C(=O)c1ccc(-c2nc(NCc3ccccc3)c3ccccc3n2)cc1 | x | 4.2% | x | x | x | x
COCCn1c(=O)c(-c2ccc(F)cc2)nc2cncnc21 | x | -3.9% | x | x | x | x
O=C(NC(=S)Nc1ccc(CN2CCCCC2)cc1)c1cc2ccccc2o1 | -0.8% | x | 3.16µM* | 2.2% | 16.6% | -2.6%
O=[N+]([O-])c1ccccc1/C=C/C=N/N1CCCCC1 | 2.24µM* | 15.8µM* | u | 4.61µM* | u | 10.7µM*
Cn1cccc1/C=N/NC(=O)c1ccco1 | 18.4% | 22.3% | 13.9% | u | u | u
CNC(=O)Nc1ccc2snnc2c1 | 4.3% | -5.8% | 4.9% | 4.0% | 23.7% | -8.6%
O=C(CCCc1nc(-c2ccccc2Cl)no1)NC1CCCCC1 | 1.9% | -13.6% | -0.5% | -8.6% | 1.9% | -10.9%
COc1ccc(NC(C)=O)cc1S(=O)(=O)Nc1ccccc1C(=O)NCCc1ccccc1 | 2µM* | x | 2.24µM* | u | u | 16.9µM*
O=C1C=C(Nc2ccc(Cl)cc2)CC(c2ccc(Cl)cc2)C1 (centres undefined) | 0.5% | -13.1% | -2.9% | 8.6% | u | 10.7µM*
Cc1ccc(S(=O)(=O)N[C@H](C(=O)NCC2CCC(C(=O)O)CC2)C(C)C)cc1 (some centres undefined) | -4.9% | x | -4.5% | -0.9% | 1.6% | 2.0%
COc1ccc(C(=O)Nc2ccccc2N2CCOCC2)cc1[N+](=O)[O-] | 4.5% | -14.6% | 1.4% | 0.5% | 12.5% | -1.2%
C[C@@H](C(=O)N[C@@H](CO)Cc1ccccc1)[C@H]1C[C@]1(C)[C@H](NC(=O)OCc1ccccc1)c1ccccc1 | x | -18.0% | x | x | x | x
COC(=O)CC1C(=O)NCCN1C(=O)CSc1nnc(Nc2ccc(OC)cc2)s1 (centres undefined) | 1.5% | x | 6.3% | 6.0% | 5.0% | 21.3µM*
O=C(NCc1ccccc1Cl)c1ccc2c(c1)N(Cc1ccccc1)C(=O)c1ccccc1S2 | x | x | x | x | x | 0.1%
CC(=O)Nc1cccc(-c2csc(Nc3ccccn3)n2)c1 | 1.12µM* | 11.2µM* | 1.26µM* | u | u | 1.51µM*
SMILES | Rab9 prom act | SMN2 splice up | NPC1 promoter act | ELG1 genotox | ELG1 DNA repair | FLuc modulator
COc1ccccc1NC(=O)c1ccccc1NS(C)(=O)=O | -6.1%[1.84 µM] | -6.1% | -1.5% | -5.9% | 4.5% | 0.9%
CCC(=O)NCCc1nc2cc(NC(=O)c3ccco3)ccc2n1C | u | x | u | u | u | 16.9µM*
COC(=O)[C@@H](NC(=O)N1CCc2nc(-c3ccc(OC)cc3C)c3c(c2C1)CO[C@@H](c1ccccc1)C3)C(C)C | x | 0.4%[9.22 µM] | x | x | x | x
CCOC(=O)c1c(C)oc2ncnc(N3CCN(c4ccccc4OC)CC3)c12 | x | x | x | x | x | -8.5%
N#C/C(=C\NC(=S)c1ccncc1)c1nc2ccccc2s1 | x | 1.5%[9.22 µM] | x | x | x | x
N/C(=N\OC(=O)c1cccs1)c1cccc([N+](=O)[O-])c1 | 26.3% | 19.5% | 21.3% | u | u | 3.38µM*
COc1cc(C(=O)Nc2cccc(OCc3cc(=O)n4c(C)csc4n3)c2)cc(OC)c1OC | x | -6.2% | x | x | x | u
Nc1cccc2c1C(=O)N(C(=O)c1ccco1)C2=O | 0.9% | x | -5.7% | -0.1% | -0.1% | -11.2%
Cc1ccc(-c2csc(NC(=O)c3ccccc3F)c2C(=O)O)cc1 | 4.2%[1.84 µM] | x | u | -4.0% | u | 21.3µM*
COc1ccc(-c2noc(CCC(=O)O)n2)cc1 | -12.4% | -16.8% | -4.5% | 0.4% | u | -26.1%
COc1cc(-c2noc(CCCC(=O)NC3CCCCC3)n2)cc(OC)c1OC | -1.6% | 9.8% | -3.8% | -1.0% | 5.17µM* | 4.0%
Cc1nnc(NC(=O)c2oc3ccccc3c2C)s1 | 3.98µM* | x | 4.47µM* | 18.3µM* | u | 3.01µM*
CCc1ccc2oc(-c3cc(N)ccc3O)nc2c1 | 4.47µM* | 25.1µM* | 3.16µM* | 22.5% | u | 0.338µM*
O=C(Nc1nc2ccsc2c(=O)s1)c1ccc(Cl)cc1 | 0.1µM* | x | 0.251µM* | u | u | 0.213µM*
CC(C)(O)C#Cc1ccc(C(=O)Nc2ccc3c(c2)OCO3)s1 | u | x | 2.82µM* | u | u | 8.49µM*
COc1ccc(C(=O)Nc2ccccc2C(=O)Nc2ccccn2)cc1 | u | x | u | 15.0% | u | 6.01µM*
CCN1CCN(S(=O)(=O)c2cccc([N+](=O)[O-])c2)CC1 | -6.4% | 17.7% | 1.5% | -0.3% | 1.4% | -1.5%
CC(C)(C)c1ccc(C(=O)N2CCCC2)s1 | 18.7% | x | -6.9% | u | u | 15.1µM*
COc1ccc(-c2onc(C)c2C)cc1S(=O)(=O)Nc1cccc(C#N)c1 | x | x | x | x | x | -18.8%
Cc1ccc2[nH]c(=O)c(CN(CCCN(C)C)C(=O)Nc3ccc(Cl)cc3)cc2c1 | u | 8.8% | -6.7% | 13.4% | 3.7% | 3.8%
COc1ccc(S(=O)(=O)n2ccc(-c3ccc(OCCN(C)c4ccccn4)cc3)n2)cc1 | -14.6% | -35.6% | -12.6% | -9.7% | -18.8% | 0.8%
O=[N+]([O-])c1cc(Cl)ccc1-c1nc(-c2ccccc2)no1 | 3.16µM* | 17.4%[1.84 µM] | 3.55µM* | u | u | 1.2µM*
CSc1cccc(NC(=O)c2sc3nc4n(c(=O)c3c2C)CCC4)c1 | u | x | 3.55µM* | u | u | 26.9µM*
